Assay outcomes deposited in PubChem by several laboratories.
HSF-1 act – increases HSF-1 driven luciferase reporter signal | NIH3T3-HGL HSF-1 luciferase reporter, MG132, 8 h; 100% = twice DMSO control signal | AID 504408 | activation, % at 9 µM | 300,000 tested, 1.7% active;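 active = mean replicate activation of at least 50% with a set share of replicates each reaching 50%; inconclusive = only one of those two conditions met; inactive = mean below 50% and too few replicates reaching it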;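 note: 0% = median of the neutral control wells and 100% = twice that signal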
TWEAK Fn14 block – blocks TWEAK-Fn14 interaction in a reporter cell assay. TWEAK-stimulated Fn14 reporter cells, luciferase luminescence, 8 h. inhibition, % at 10 µM. 360,000 tested, 2% active. AID 1159606; in the data active = inhibition above about 50%
HSF1 inh – HSF1 inhibition; activity change, negative = inhibition, % at 7.5 µM (by protocol); 300,000 tested, 0.77% active; NIH3T3-HGL HSE-luciferase, MG132-induced, luminescence 8 h; stronger effect = lower value;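 active = more than half of replicate wells show activity change below -50%, luminescence cut by over half; inconclusive = some wells, but at most half, below -50%; inactive = no replicate well below -50%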;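 note: luciferase reports HSF-1 transcriptional activity via heat shock element; 0% = median of DMSO wells and -100% = zero luminescence signal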
EBV LMP1 NFkB – Epstein-Barr LMP1 NF-kappaB reporter inhibition; 350,000 tested, 0.69% active; inhibition, % at 12.5 µM; LMP1-induced NF-kappaB luciferase reporter cells, luminescence; in the data active = inhibition above about 41%; inconclusive = no clear call, values can overlap the other calls;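 note: 0% = neutral control wells and 100% = reference inhibitor control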
LGR2 antag – Drosophila LGR2 receptor signaling inhibition. inhibition, % at 9.99 µM. HEK293 LGR2, CRE-luciferase, bursicon-stimulated, 4 h. 380,000 tested, 0.35% active;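 active = drop in luminescence signal, shown as inhibition above about 50% in the replicate tests, limit read from the data, passing the limit was not always enough; inconclusive = probably only some replicates passing the limit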;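 note: agonist challenge used bursicon conditioned medium at about half maximal strength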
TROY signal inh – TROY signaling inhibition. Q293 LMP1-TROYcd NF-kB luciferase reporter, 4 h. inhibition, % at 10 µM. 360,000 tested, 0.98% active. AID 1347056;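 active = compounds whose plate-normalised and pattern-corrected inhibition of the luciferase reporter signal at the single screening dose is 50% or more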
* = called active by the depositor. Hits are enriched below; roughly 3.6% of the tested compounds scored in any of these assays.

For CC(OC(=O)/C=C/c1ccc2ccccc2n1)C(=O)NCc1ccccc1 (stereo unspecified) the results were HSF-1 act 122*, TWEAK Fn14 block 17, HSF1 inh 80, EBV LMP1 NFkB -12, LGR2 antag -38 and TROY signal inh -44.
CC(=O)c1cccc(NC(=O)c2ccc(N(Cc3ccccc3C)S(C)(=O)=O)cc2)c1 was read as HSF-1 act 24, TWEAK Fn14 block 32, HSF1 inh 8, EBV LMP1 NFkB -3, LGR2 antag 8 and TROY signal inh -3.
`COc1ccc(/C=N/N(C)C2=NCCN2)c(OC)c1OC` gave HSF-1 act -90, TWEAK Fn14 block -14, HSF1 inh -86*, EBV LMP1 NFkB -1, LGR2 antag -1 and TROY signal inh 9.
COc1ccc(S(=O)(=O)N(C)CC(=O)N2CCC(C(N)=O)CC2)cc1Cl was read as HSF-1 act 66*, TWEAK Fn14 block 6, HSF1 inh 25, EBV LMP1 NFkB -2 and TROY signal inh -1.
CO[C@@H]1CN(C)C(=O)c2ccc(NC(=O)C3CCCC3)cc2OC[C@@H](C)N(CCC(F)(F)F)C[C@@H]1C was read as LGR2 antag 4.
Screening Cc1cc(C)cc(Nc2ncc3c(n2)CC(c2ccco2)CC3=O)c1 (stereo unspecified) returned HSF-1 act 0, TWEAK Fn14 block -5, HSF1 inh 1, EBV LMP1 NFkB 2 and TROY signal inh -16.
For O=C(Nc1ccccc1)C1=C[C@@H](C2CCCCC2)C[C@@H](OCc2ccc(CO)cc2)O1 the results were HSF-1 act -47, TWEAK Fn14 block 57*, HSF1 inh -31, EBV LMP1 NFkB 25, LGR2 antag -17 and TROY signal inh 73*.
Screening C[C@@H]1CN([C@H](C)CO)C(=O)Cc2cc(NC(=O)Cc3cn(C)c4ccccc34)ccc2O[C@H]1CN(C)S(C)(=O)=O returned LGR2 antag 10.
Screening CCc1cccc(CC)c1NC(=O)COC(=O)CC1c2ccccc2CCN1S(=O)(=O)c1ccc(F)cc1 (stereo unspecified) returned HSF-1 act 62*, TWEAK Fn14 block 12, HSF1 inh 31, EBV LMP1 NFkB -1, LGR2 antag 44 and TROY signal inh -1.
`Nn1cnnc1N/N=C/c1cccc(Cl)c1Cl` gave HSF-1 act inconclusive, TWEAK Fn14 block 1, HSF1 inh 29, EBV LMP1 NFkB -2, LGR2 antag -11 and TROY signal inh -19.
COc1cccc(N(CC(=O)N2CCN(C)CC2)S(=O)(=O)c2ccc(C)cc2)c1 was read as HSF-1 act -88, TWEAK Fn14 block -2, HSF1 inh -85*, EBV LMP1 NFkB 3 and TROY signal inh 10.
For COc1cccc(CN2[C@H](CO)[C@H]3c4ccccc4N(C(=O)c4ccncc4)C[C@H]32)c1 the results were LGR2 antag -11.
CC(C)Cn1c(/C=C/c2ccccc2)nc2ccccc21 was read as HSF-1 act 89*, TWEAK Fn14 block -6, HSF1 inh 53, EBV LMP1 NFkB -19, LGR2 antag -27 and TROY signal inh -61.
O=C(NCCN1CCN(c2ccccc2F)CC1)c1ccc2nc3ccccc3c(=O)n2c1 was read as HSF-1 act 5, TWEAK Fn14 block 67*, HSF1 inh -7, EBV LMP1 NFkB 0, LGR2 antag -7 and TROY signal inh 21.
Screening C[C@@H]1CN([C@@H](C)CO)C(=O)c2cc(-c3ccncc3)cnc2O[C@H]1CN(C)S(=O)(=O)c1ccc(F)cc1 returned LGR2 antag 19.
For O=C(Nc1ccccc1)C1=C[C@@H](c2csc3ccccc23)C[C@@H](OCc2ccc(CO)cc2)O1 the results were HSF-1 act 3, TWEAK Fn14 block -16, HSF1 inh -2, EBV LMP1 NFkB -21, LGR2 antag 12 and TROY signal inh 76*.
Screening C[C@@H]1CCCCO[C@@H](CN(C)C(=O)CCC(F)(F)F)[C@H](C)CN([C@@H](C)CO)C(=O)c2cc(NS(C)(=O)=O)ccc2O1 returned LGR2 antag -16.
NC1=NC[C@H](c2ccccc2)N1CC1CCCCC1 was read as HSF-1 act -13, TWEAK Fn14 block 9, HSF1 inh -7, EBV LMP1 NFkB 8, LGR2 antag 6 and TROY signal inh 6.
COc1ccc(-n2ncc3c(N(C)C4CCCCC4)ncnc32)cc1 was read as HSF-1 act -87, TWEAK Fn14 block 104*, HSF1 inh -85*, EBV LMP1 NFkB 52*, LGR2 antag 94* and TROY signal inh 91*.
For O=C(/C(=C/c1ccc(Cl)cc1)c1nc2ccccc2[nH]1)c1ccccc1 the results were HSF-1 act 184*, TWEAK Fn14 block 79*, HSF1 inh 123, EBV LMP1 NFkB 86* and TROY signal inh -52.
For Clc1ccccc1OCCCOc1cccc2cccnc12 the results were HSF-1 act 106*, TWEAK Fn14 block -52, HSF1 inh 121, EBV LMP1 NFkB -22, LGR2 antag -53 and TROY signal inh -22.
Screening Cc1ccccc1S(=O)(=O)N1CC[C@@H]2[C@H](CO)Nc3ccc(-c4ccccc4F)cc3[C@@H]21 returned LGR2 antag -18.
C[C@H]1CN([C@@H](C)CO)C(=O)c2cccc(NS(C)(=O)=O)c2O[C@@H]1CN(C)Cc1ccc(-c2ccccc2)cc1 was read as LGR2 antag 4.
`Cc1cc(C)n2nc(-c3ccc(Cl)cc3)cc2n1` gave HSF-1 act 37, TWEAK Fn14 block -2, HSF1 inh 25, EBV LMP1 NFkB -54, LGR2 antag -83 and TROY signal inh -29.
`CN(C)CC(=O)N[C@@H]1CC[C@@H](CCn2cc(C3CCCCC3)nn2)O[C@@H]1CO` gave LGR2 antag 11.
`Cc1cccnc1NC(=O)c1ccc(S(=O)(=O)NCc2ccco2)cc1` gave HSF-1 act -4, TWEAK Fn14 block -9, HSF1 inh -2, EBV LMP1 NFkB -1, LGR2 antag 2 and TROY signal inh -2.
Oc1ccc(Cl)cc1Nc1nc(NCC2CCCO2)c2ccccc2n1 (stereo unspecified) was read as HSF-1 act -20, TWEAK Fn14 block 72*, HSF1 inh 0, EBV LMP1 NFkB 7, LGR2 antag -2 and TROY signal inh 51*.
`Cc1ccc(NC(=O)n2ncc3c(C)cccc32)c(C)c1` gave HSF-1 act 57*, TWEAK Fn14 block -9, HSF1 inh 17, EBV LMP1 NFkB -9, LGR2 antag -7 and TROY signal inh -10.
CCCCOC(=O)C1C2C=C[C@]3(CN(C(C)c4ccc(OC)cc4)C(=O)[C@H]13)O2 (stereo partly specified) was read as HSF-1 act 23, TWEAK Fn14 block 89*, HSF1 inh 3 and EBV LMP1 NFkB 3.
